Measured values reported in the supplement of paper PMC3334620.
The full ranking holds about 33,000 sequences; the median of “E-score (-0.5 to 0.5)” is about -0.032, and the highest 2% start at about 0.36. For the sample, the highest values were picked, then their nearest neighbours and some sequences at random.

The sequences below were run against T1, Sko1 (UniProt Q02100) (assay: PBM E-score (8-mer binding enrichment) (E-score (-0.5 to 0.5)); higher = stronger / more preferred TF binding). Settings: protein concentration: 200 nM; construct: GST-full length.
T1 sequence: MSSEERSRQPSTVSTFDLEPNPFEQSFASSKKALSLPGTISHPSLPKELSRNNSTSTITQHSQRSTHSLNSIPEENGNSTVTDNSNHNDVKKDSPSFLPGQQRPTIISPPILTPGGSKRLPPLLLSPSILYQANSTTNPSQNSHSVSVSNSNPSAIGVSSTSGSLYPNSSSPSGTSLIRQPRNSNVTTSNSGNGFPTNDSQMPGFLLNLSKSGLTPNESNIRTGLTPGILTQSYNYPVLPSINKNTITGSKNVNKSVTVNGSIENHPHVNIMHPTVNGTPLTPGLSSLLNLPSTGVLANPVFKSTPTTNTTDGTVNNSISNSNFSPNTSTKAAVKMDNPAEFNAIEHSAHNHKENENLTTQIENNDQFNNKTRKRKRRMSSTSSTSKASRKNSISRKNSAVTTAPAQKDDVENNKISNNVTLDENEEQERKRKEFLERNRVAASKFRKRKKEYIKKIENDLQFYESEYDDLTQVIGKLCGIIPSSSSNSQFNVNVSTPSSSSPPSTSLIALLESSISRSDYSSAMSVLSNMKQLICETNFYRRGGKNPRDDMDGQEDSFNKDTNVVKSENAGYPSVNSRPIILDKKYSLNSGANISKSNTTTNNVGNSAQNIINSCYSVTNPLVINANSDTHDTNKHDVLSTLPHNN
Method: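 Universal 'all 10-mer' protein binding microarrays (Agilent AMADID 015681) probed with GST-tagged S. cerevisiae TFs (full-length or DBD) made by in vitro transcription/translation (PURExpress), about 100-200 nM. Bound TF was detected with fluorescent anti-GST. Each ungapped 8-mer (which stands for itself and its reverse complement) is scored by the PBM enrichment score (E-score), a modified Wilcoxon-Mann-Whitney statistic from -0.5 to +0.5, computed with the Universal PBM Analysis Suite. Scale: above 0.35 generally sequence-specific binding.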

Sequence | PBM E-score
CCTGTGTA | -0.0155
ACGCGTCC | 0.0182
AGTACGGC | -0.101
ATACGTCC | 0.369
ACGCACGT | 0.403
CCGTACCA | -0.118
CGTACATC | 0.244
TCAGAGAA | 0.00926
CACGTAAG | 0.448
AACGCAAA | 0.175
ACGGTTTA | -0.0562
GTCGTATA | 0.269
CTACGGAG | -0.193
ATCGTCAT | 0.469
CCTCACGC | 0.0875
GCGTCAGA | 0.364
GCATCGCA | -0.35
TGCGTCAA | 0.377
CGTCATTC | 0.482
ATCGAAGG | 0.0197
CTAACGAA | 0.0318
AGTACGTC | 0.435
AGTTAGCG | 0.113

Sequence | PBM E-score
ATTTCGAA | 0.247
AGCTTGCA | 0.0429
GACCTTAC | 0.0378
AGGGTACT | -0.236
GTACGTCA | 0.491
GCGCGTTA | 0.0431
TCAAACGA | 0.102
ACGGTAGG | -0.189
AGACGTCG | 0.21
GATTGGTA | -0.054
ACAAACCG | -0.0685
CACACAAA | 0.114
AGTGACGA | 0.419
GATACGGA | -0.0181
GGCGTCAA | 0.235
CTGATGTA | 0.255
CGTTAATC | 0.168
ACGATGAC | 0.336
TCAAGTGA | 0.087
GCATGCCA | -0.187
GGGGCGAC | -0.228
GACGTGCA | 0.389
CGATCGCG | 0.0985

Sequence | PBM E-score
GCACCGCC | -0.218
AAAGGTAT | 0.0611
CTTCCTTC | -0.284
ATGTCGTA | 0.424
ATCATGAG | 0.211
CCGTGATC | -0.255
ATGACAAA | 0.154
ACGCGGCT | 0.124
ATACATCG | 0.196
ACGTGTTC | 0.36
CACGTAGG | 0.396
CGTAACGC | 0.34
CACTTCCA | 0.109
CCCTGAGC | -0.145
GTAAAAAC | 0.184
ACTTAAAA | 0.241
ATGATGTG | 0.379
GGACATAA | 0.0688
GTCATTAA | 0.393
CCTACAAA | -0.0324
ATTGCCAC | -0.11
CCGTAACC | -0.0904
GCGCAACC | -0.162

Sequence | PBM E-score
CGTTGCAC | 0.11
AACACGTG | 0.395
ACGTTTTC | 0.396
ACGTTTAC | 0.345
CTATCATC | 0.0137
CGTCGAAA | 0.247
CCTTTACG | 0.278
GAACGTGA | 0.175
ACTCCTGA | -0.0495
ACGACGAT | 0.127
AATTACAG | 0.113
AATCATAG | 0.126
TCACGTGA | 0.336
AACTAACA | 0.124
AAAGTAAA | 0.0553
ACTACGCG | 0.245
GGCGGACC | -0.321
ACGAGATA | 0.207
GTACGGAA | -0.00063
CGTGACAA | 0.188
ATACGTAC | 0.473
AGTCATTA | 0.032
AAATACGC | 0.315

Sequence | PBM E-score
CTTACGGC | -0.277
GCGACGCA | 0.128
CCGCGGGA | -0.201
GTTCGTTA | 0.107
CCGCAACC | -0.2
ACGTCTAT | 0.338
ACCGCCGT | -0.264
GGACATCA | 0.205
TAGGTTCA | -0.0685
ATACGTGC | 0.406
ACACGCAA | 0.376
ATGACATA | 0.437
ATGTGTGC | -0.0761
AGACGCCA | 0.0116
CAAATTAG | 0.104
CGACCTTC | -0.189
ATACGAAG | 0.223
CATCCCTA | -0.124
CAACGTTA | 0.257
AACCGCGC | -0.0849
ACGTATCG | 0.452
